From PubChem BioAssay
A selection: hits, their analogues and other compounds. The true share with any hit is near 7.3%.
AmpC inh no detg: inhibitors of E. coli AmpC beta-lactamase without detergent | Potency, µM (highest dose often 57.1 µM), inactives show top-dose activity change, negative = inhibition, actives largely listed as inhibitors | P00811 | AmpC nitrocefin hydrolysis, absorbance 480 nm, 0.0001% Triton | 330,000 compounds, 0.52% hits;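 also: potency is read from the fitted curve at half-maximal effect; plate controls were no compound for no effect and no enzyme for full effect; nearly all actives have a fitted effect of over 20% in size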
Target sequence (P00811 whole entry, looked up): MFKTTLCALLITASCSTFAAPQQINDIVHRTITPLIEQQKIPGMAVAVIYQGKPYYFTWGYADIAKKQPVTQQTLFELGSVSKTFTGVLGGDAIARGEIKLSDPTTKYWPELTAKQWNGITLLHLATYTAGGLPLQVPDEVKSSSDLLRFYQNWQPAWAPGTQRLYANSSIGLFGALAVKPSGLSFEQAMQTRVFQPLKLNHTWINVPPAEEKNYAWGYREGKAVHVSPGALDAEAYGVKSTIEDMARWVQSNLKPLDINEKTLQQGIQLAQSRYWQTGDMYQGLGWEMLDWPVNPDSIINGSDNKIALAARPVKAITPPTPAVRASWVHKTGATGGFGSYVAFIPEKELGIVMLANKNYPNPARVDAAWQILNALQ
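20 mM phosphate pH 7.0 + 0.01% (detergent screen) or 0.0001% Triton X-100; 5.3 nM AmpC reagent; cpd preinc 15 min RT; nitrocefin (800 uM stock) to start; A480 q20 s × 4 min; Activity was normalised to no-enzyme and no-compound control wells.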
FMDV inh: foot and mouth disease virus antiviral activity. FMDV antiviral cell-based qHTS. Potency, µM (top dose mostly 57.9 µM), for the others: at the top dose activity change, negative = inhibition, usual class: inhibitors. 410,000 compounds, 1.2% hits. AID 1159524; calls by dose curve; tested in HEK293T cells; also: read-out not given here; potency is read from the fitted curve at half-maximal effect; nearly all actives have a fitted effect of over 45% in size
AmpC inh detg: blocks E. coli AmpC beta-lactamase in detergent assay | AmpC hydrolysis of nitrocefin, absorbance 480 nm, 0.01% Triton | Potency, µM (titrated, usually from 114 µM), inactives show at the highest dose activity change, negative = inhibition, usual class: inhibitors | 370,000 compounds, 0.041% hits;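 also: potency is read from the fitted curve at half-maximal effect; 0% = no-compound wells and -100% = no-enzyme wells; nearly all actives have a fitted effect of over 25% in size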
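AmpC (5.3 nM in the dispensed reagent) in 20 mM phosphate pH 7.0 with 0.01% (detergent screen) or 0.0001% Triton X-100 was preincubated with compounds for 15 min at room temperature. Nitrocefin was then added from an 800 uM solution, and hydrolysis was followed at 480 nm.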
HCMV antiviral: human cytomegalovirus inhibition; 410,000 compounds, 4.5% hits; HFF cells, HCMV-luciferase reporter, 72 h; active compounds read low; activity change, negative = inhibition, % at 57.5 µM; in the data active = activity change below about -60%; inconclusive = no clear call, values can overlap the other calls; inactive = above about -39%
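Cell-based, HFFs, 1000 cells/well, 16 h 37C; cpds in DMSO + HCMV-luc, MOI 1 PFU/cell; 72 h 37C; OneGlo luminescence after 5 min RT; norm. to buffer vs Salinomycin 10uM.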
HCV inhibitor: inhibitors of hepatitis C virus infection. AID 651820. Huh7.5.1 HCVcc-Cre infection, luciferase reporter, 44 h. Potency, µM (highest dose often 41.8 µM), for the others: top-dose activity change, negative = inhibition, hits mostly inhibitors. 340,000 compounds, 3.4% hits; also: potency is read from the fitted curve at half-maximal effect
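Compounds are dispensed onto cells plated 4 h earlier at 1,000 per well, with HCVcc-Cre virus (about 0.5 moi) added next. Following 44 h of culture, luminescent signal is measured for 15 sec after 15 min with substrate at room temperature.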
The depositor's hits bear a star; ? = inconclusive; · = no result given; [ ] = dose if it differs, or a comment. Unless noted, calls follow the shape of the dose curve; as a rule, active = well fitted curve in the direction sought with a large enough effect; inconclusive = small, poorly fitted or top-dose-only effect, or another doubt; inactive = no such curve, though single readings can be large; an effect the other way counts as inactive or inconclusive. Unless noted, % is scaled to controls: 0 for no effect and ±100 for the full control effect.

SMILES | AmpC inh no detg | FMDV inh | AmpC inh detg | HCMV antiviral | HCV inhibitor
CCN(C(=O)COC(=O)c1cc(-c2cccs2)nc2ccccc12)C1CCS(=O)(=O)C1 (stereo not drawn) | 27%[11.4 µM] | 0% | ? | 3 | 11µM*
CNC(=O)c1ccc(NC(=O)c2nsc3ccccc23)cc1 | · | -35% | 1% | 163 | ·
COc1cc(CN2CC(=O)N(c3ccc(C)c(Cl)c3)C2=S)cc(OC)c1OC | 70% | -23% | -5% | -32 | -14%
Cn1cc(C(=O)N/N=C/c2c(O)ccc3ccccc23)ccc1=O | -8% | -7% | -9% | -99* | 4.5µM*
COc1cccc(/C=N/Nc2cc(N3CCOCC3)ncn2)c1O | -4% | 1% | 1% | -99* | ?
O=S(=O)(c1ccccc1)c1cnn(-c2ccccc2)c1-c1ccc(F)cc1 | -6% | ? | ? | -61* | ?
Cc1ccccc1NC(=S)N1CCN(c2ccccc2)CC1 | -31% | -3% | -16% | 34 | 13%
COc1ccccc1C(=O)N1CCCC1(C#N)c1ccccc1 (stereo not drawn) | -13% | -4% | 2% | -11 | 7%
COc1ccc(Br)cc1CNc1ccc(O)cc1 | 28µM* | -28% | ? | -19 | ?
O=C(NCC(=O)N1CCN(Cc2ccccc2)CC1)c1cc(Cl)cc([N+](=O)[O-])c1 | 12% | ? | · | -86* | ?
Clc1cccc(CN2CCc3c([nH]c4ccccc34)C2)c1Cl | -48% | ? | -1% | -91* | ?
CCOC(=O)[C@]12Cc3cc(C)ccc3[C@H]1N(C(C)C)C(=O)c1ccccc12 | · | 10µM* | · | -98* | ·
CC(C(=O)O)C1CCC2C3CC=C4CC(O)CC[C@@]4(C)C3CC[C@]12C (stereo partly drawn) | · | -7% | · | · | ·
Cc1n[nH]c(=O)c2c(NC(=O)CSc3nc4ccccc4c(=O)n3CCCOC(C)C)oc(C)c12 | -7% | -15% | -1% | -98* | -5%
COc1cccc(-n2nnnc2SCC(=O)Nc2ccccc2OC)c1 | -37% | -11% | ? | 19 | ?
CNc1ccc(Br)cc(C(=O)/C=C/c2ccc(OC)cc2OC)c1=O | ? | ? | ? | -66* | -28%
O=C(/C=C\Nc1ccc2c(c1)OCO2)c1cccs1 | -15% | 10µM* | 6% | -12 | 6%
Cc1ccc(N(CC(=O)NCCc2ccc(F)cc2)S(=O)(=O)c2ccc(Cl)c([N+](=O)[O-])c2)c(C)c1 | -37% | ? | 7% | -1 | 10µM*
Cc1sc(NC(=O)/C=C/c2ccc3c(c2)OCO3)nc1-c1ccccc1 | -22% | 6.3µM* | ? | ? | ?
Cc1ccc(CNc2ccc3c(c2)OCO3)cc1 | · | 15% | -5% | · | 10µM*
Cc1cccc(N2CCN(C(=O)c3cccc(-n4c(C)nc5cccnc54)c3)CC2C)c1 (stereo not drawn) | · | 18µM* | -2% | ? | ·
COc1ccc(-n2cnnc2SCC(=O)N2CCN(c3ccccc3)CC2)cc1 | 99% | ? | 0% | -23 | -8%
COCCCNC(=O)c1csc([C@H]2C[C@H](O)[C@@H](CO)O2)n1 | · | -5% | · | -100* | ·
O=c1[nH]c(=S)[nH]c(O)c1/C=C1/C=c2ccccc2=N1 | -6% | 25µM* | ? | 72 | ?
CCCNC(=O)Cn1sc2nc(C)cc(C)c2c1=O | ? | -28% | 79µM* | 5 | -14%
Cc1nn(Cc2ccccc2)c(Cl)c1/C=N/NC(=O)c1cccnc1 | -28% | 11% | -1% | ? | -8%
